# Screening data deposited in PubChem by several laboratories.
# NALP3 yeast inh = blocks the NALP3 inflammasome reconstituted in yeast; Yeast reconstituted NLRP3/ASC/caspase-1, beta-gal luminescence, 24 h; inhibition, % at 10 µM; actives 0.39% (n = 330,000); AID 2825;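 active means inhibition of 50% or more; inactive means inhibition below 50%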;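 further: plate controls were induced DMSO wells for no effect and uninduced yeast grown without galactose for full effect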
# tim23-1 inh = growth inhibitors of tim23-1 mutant yeast | actives 1.3% (n = 330,000) | inhibition, % at 20 µM | AID 463212 | S. cerevisiae tim23-1 growth, BacTiter-Glo luminescence, 24 h;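 active means growth inhibition of the mutant yeast at or above 50%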;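 further: temperature-sensitive mutant grown at 25 °C; plate controls were DMSO-treated mutant yeast for no effect and medium wells lacking yeast for full effect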
# TIM10 inh = growth inhibitors of TIM10 yeast strain; S. cerevisiae TIM10 strain growth, BacTiter-Glo luminescence, 24 h; inhibition, % at 10 µM; actives 1.4% (n = 330,000);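 active means inhibition of 40% or more at the single tested concentration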;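 further: wild-type TIM10 isogenic control strain grown at permissive 25 °C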
# SKKanGAS inh = inhibitors of SKKanGAS S. pyogenes growth in kanamycin (SK-promoter or general growth effect). BacTiter-Glo, 6 h. inhibition, % at 7.5 µM. actives 1.3% (n = 300,000). AID 1662;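 active means mean replicate score, as percent of positive control median, at least 50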;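 further: strain carries kanamycin resistance gene driven by streptokinase promoter and grows in 40 µg/ml kanamycin; loss of luminescence reflects streptokinase promoter inhibition or plain growth inhibition; 0% = median of DMSO wells and 100% = positive control at its reference dose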
# NALP1 inh = inhibitors of NALP1 inflammasome in yeast | S. cerevisiae NALP1/ASC/caspase-1 growth, X-gal OD620, 72 h | inhibition, % at 10 µM | actives 0.61% (n = 280,000); in the data active means inhibition mostly above about 24%, no sharp cut-off; inactive means mostly below about 32%
# tim10-1 inh = inhibits growth of tim10-1 mutant yeast; S. cerevisiae tim10-1 ts strain growth, BacTiter-Glo, 24 h; inhibition, % at 20 µM; actives 2.2% (n = 330,000); AID 463190;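 active means inhibition of at least 40%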;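 further: mutant grown at 25 °C; 0% = DMSO wells with yeast and 100% = wells holding no yeast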
# * = called active by the depositor; u = inconclusive; x = not tested or not shown. Sampled rows, rich in hits. Any-hit rate of the full collection: about 4.9%.
SMILES,NALP3 yeast inh,tim23-1 inh,TIM10 inh,SKKanGAS inh,NALP1 inh,tim10-1 inh
CC(C)c1ccc(N2C(=O)/C(=C/N(C)C)SC2=S)cc1,30,11,-5,86*,x,-8
COc1ccc(Cl)cc1NC(=O)C/C(C)=N/NC(=O)C(=O)NCc1ccccc1,12,27,6,4,-2,31
O=C1CC(N(CCc2ccccc2)C(=S)Nc2ccccc2)C(=O)N1c1ccc(Br)cc1 (stereo unspecified),13,42,35,69*,35,22
Cc1cc(C(=O)OC(C(=O)Nc2cccc(C(F)(F)F)c2)c2ccccc2)c(C)o1 (stereo unspecified),-18,14,16,71*,29,33
COc1cc(C(=O)OCC(=O)Nc2cccc(S(=O)(=O)N3CCOCC3)c2)ccc1OCC(C)C,22,13,-2,-10,x,6
COc1ccccc1CNC(=O)c1ccc(-c2ccccc2Cl)o1,20,24,12,52*,28,25
CCCc1nc(NC2CCCCC2)c(C#N)c2c1COC(C)(C)C2,0,16,9,60*,14,11
OC(COC(c1ccc(Cl)cc1)c1ccc(Cl)cc1)CN1CCN(c2ccccn2)CC1 (stereo unspecified),19,-28,36,u,45*,27
CCNC(=O)NC(=O)CSc1ccc(S(=O)(=O)N2CCCCC2)cn1,4,9,13,x,x,10
COc1cccc(NS(=O)(=O)CC23CCC(CC2=O)C3(C)C)c1 (stereo unspecified),1,4,21,-2,-4,16
COc1ccc(OC)c(C2C(C(=O)c3ccccc3)=C(C)Nc3nc4ccccc4n32)c1 (stereo unspecified),12,16,-6,76*,27,-3
Cc1nnc(C)n1/N=C/c1c(O)ccc2ccccc12,8,-2,17,-2,7,-9
O=C1CC(SC(=Nc2ccccc2)Nc2ccccc2)C(=O)N1c1ccc(Cl)c(Cl)c1 (stereo unspecified),0,1,11,72*,20,21
CCc1nc2c3cnn(-c4cc(Cl)ccc4C)c3ncn2n1,31,10,-4,53*,-4,9
S=C(NCCc1ccccc1)N1CCN(C23CC4CC(CC(C4)C2)C3)CC1,28,-2,-10,-4,-3,7
CC/C(=C/c1ccccc1)c1cccc2[nH]c3c(OC)cccc3c12,x,x,x,99*,0,x
Cc1ccc(-c2ccc(/C=N/n3cnnc3)o2)cc1,15,4,14,-11,39*,27
CC(CN1CCOCC1)OC(=O)C1COc2ccccc2O1 (stereo unspecified),7,0,-9,-1,28*,0
CN(c1ccccc1)S(=O)(=O)c1ccc(C(=O)NCCc2ccc(F)cc2)cc1,13,28,-12,2,17,16
CC(C)CN(C(=O)CSc1nncs1)c1c(N)n(CC(C)C)c(=O)[nH]c1=O,6,1,-18,-1,45*,-2
Brc1ccc2ncnc(NCc3ccco3)c2c1,5,5,14,13,-8,22
O=c1c2ccccc2c(-c2n[nH]c(=S)o2)nn1Cc1ccccc1,29,2,14,17,8,9
Cc1ccc(-n2nnnc2SCC(=O)c2c(N)n(C3CC3)c(=O)[nH]c2=O)c(C)c1,19,12,6,x,x,3
O=C(COC(=O)c1cnccn1)N=c1sccn1Cc1ccccc1Cl,13,-22,-25,1,x,-16
CCc1ccc2[nH]c(=O)c(CN(Cc3ccco3)C(=S)NCC3CCCO3)cc2c1 (stereo unspecified),13,27,8,-9,38*,38
SMILES,NALP3 yeast inh,tim23-1 inh,TIM10 inh,SKKanGAS inh,NALP1 inh,tim10-1 inh
COc1ccc(-c2csc(N)n2)cc1,1,14,11,1,25,20
CCn1c(=O)c(C(=O)Nc2nc3ccccc3[nH]2)c(O)c2ccccc21,19,11,10,103*,12,27
Cc1noc(NS(=O)(=O)c2ccc(NC(=O)c3oc4ccc(Cl)cc4c3C)cc2)c1C,1,5,6,64*,2,12
O=C(COC(=O)c1cc(S(=O)(=O)N2CCOCC2)ccc1F)NCCc1ccc(F)cc1,5,6,-8,x,x,1
COc1cc(NC(=O)CSc2ncnc3sc4c(c23)CCCC4)c(C(=O)O)cc1OC,-22,8,13,55*,5,1
CCOC(=O)c1c(NC(=O)c2cccs2)sc2c1CCN(C(=O)OCC)C2,27,20,15,54*,20,18
O=C(c1ncn(Cc2ccccc2)c1C(=O)N1CCc2ccccc2C1)N1CCc2ccccc2C1,20,42,13,x,x,33
C=CCn1c(NCc2ccccc2)nc2ccccc21,6,-4,-7,-3,8,7
CCc1cc2c(COC(=O)c3cccc(NS(C)(=O)=O)c3)cc(=O)oc2cc1O,16,-8,2,50*,2,-25
c1ccc(CCNc2nc(-c3cccnc3)cs2)cc1,16,24,25,16,47,31
CCC(=O)Nc1ccc2c(c1)N(C(C)=O)c1ccccc1CC2,11,-3,5,7,20,8
CCC(=O)NC(c1ccc(C)cc1)c1cc([N+](=O)[O-])c2cccnc2c1O (stereo unspecified),x,x,x,87*,5,x
CC(/C=C/c1ccco1)=N\NC(=O)CNc1ccc2ccccc2c1,17,22,37,10,20*,16
CCCN1CCC(=O)N(CCN=[N+]=[N-])CC1,21,-4,-2,-1,3,-16
CCOC(=O)c1nnc(-c2ccccc2)nc1NC,14,-27,-22,5,-4,-4
O=C1NC(=O)/C(=C/c2ccccc2Oc2ccc(Cl)cc2)S1,-16,29,19,57*,25,14
COc1ccc(Cl)cc1NC(=O)CN(C)C(=O)CCc1nc2ccccc2c(=O)[nH]1,15,11,12,x,x,9
O=S1(=O)N=C(Nc2ccc(O)cc2)c2ccccc21,11,1,3,1,12,-5
Cc1csc(SCC(=O)Nc2nncs2)n1,11,5,-20,-5,-3,-7
C[C@@H](NC(=O)[C@@H]1Cc2ccccc2CN1)C(=O)NCC1CCCO1 (stereo partly specified),0,10,-2,-4,-4,9
O=C(CCN1C(=O)/C(=C\c2ccccc2)SC1=S)N1CCOCC1,15,12,19,7,-12,17
Cc1nc(-c2ccc(F)cc2)c(CC(=O)N2CCN(S(=O)(=O)c3cccc([N+](=O)[O-])c3)CC2)s1,7,13,6,x,x,26
NC(N)=Nc1ccc(N=C(N)N)cc1,x,x,x,1,40*,x
